# Reference: article PMC4336329 (PLoS ONE, 2015)
# Out of some 310,000 compounds screened, about 14,000 (4.5%) showed an effect of 50% or more. Effects have a minus sign here. Shown is part of a subset that was picked to be rich in strong results.
# Target: human ether-à-go-go-related gene (hERG) potassium channel (human, UniProt Q12809)
# Experiment: primary screen, population patch clamp on CHO cells stably expressing hERG; higher = less effect of the substance
# 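Further: peak tail current of the secondary pulse compared with the same well before compound.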
# Chain of human ether-à-go-go-related gene (hERG) potassium channel (Q12809 whole entry, looked up): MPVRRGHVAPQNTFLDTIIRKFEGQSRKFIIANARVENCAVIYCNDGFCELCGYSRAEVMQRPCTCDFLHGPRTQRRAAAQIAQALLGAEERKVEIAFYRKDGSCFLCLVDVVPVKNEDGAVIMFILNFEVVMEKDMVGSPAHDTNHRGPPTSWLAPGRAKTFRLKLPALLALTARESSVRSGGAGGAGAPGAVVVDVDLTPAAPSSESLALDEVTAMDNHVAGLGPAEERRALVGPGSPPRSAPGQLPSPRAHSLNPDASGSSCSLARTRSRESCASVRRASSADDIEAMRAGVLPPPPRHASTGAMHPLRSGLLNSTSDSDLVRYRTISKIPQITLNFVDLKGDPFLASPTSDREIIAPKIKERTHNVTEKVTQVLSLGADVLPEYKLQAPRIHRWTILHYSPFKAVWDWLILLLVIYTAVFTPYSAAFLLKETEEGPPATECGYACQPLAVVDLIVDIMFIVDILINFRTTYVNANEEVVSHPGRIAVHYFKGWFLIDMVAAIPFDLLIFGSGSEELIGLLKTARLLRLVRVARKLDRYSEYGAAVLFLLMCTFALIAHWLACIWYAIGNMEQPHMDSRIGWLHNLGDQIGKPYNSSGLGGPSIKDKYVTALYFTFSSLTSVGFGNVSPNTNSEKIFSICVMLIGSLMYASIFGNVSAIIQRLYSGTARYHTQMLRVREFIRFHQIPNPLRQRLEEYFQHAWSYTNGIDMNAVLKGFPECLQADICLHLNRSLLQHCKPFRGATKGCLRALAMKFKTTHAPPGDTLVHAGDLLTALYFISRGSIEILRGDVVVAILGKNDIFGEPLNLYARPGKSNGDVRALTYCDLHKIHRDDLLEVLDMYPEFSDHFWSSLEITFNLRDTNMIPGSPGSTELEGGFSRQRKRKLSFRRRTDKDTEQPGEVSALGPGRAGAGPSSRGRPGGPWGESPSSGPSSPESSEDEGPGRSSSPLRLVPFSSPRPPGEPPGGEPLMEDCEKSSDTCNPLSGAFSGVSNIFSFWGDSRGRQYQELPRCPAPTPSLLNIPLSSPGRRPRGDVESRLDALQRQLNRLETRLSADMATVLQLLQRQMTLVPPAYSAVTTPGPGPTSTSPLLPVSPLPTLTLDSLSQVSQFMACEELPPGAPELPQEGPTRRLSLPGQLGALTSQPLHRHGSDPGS
row,SMILES,"hERG current change (%, negative = inhibition) at 10uM"
1,O=C(CNC(=O)c1ccco1)OCc1cccc(Cl)c1,-7.25%
2,Cc1ccc(C(=O)N/C(=C/c2ccccc2)C(=O)NC(Cc2ccccc2)C(=O)O)cc1 (centres unmarked),8.07%
3,Cc1noc(C)c1S(=O)(=O)N1CCC(C(=O)O)CC1,-3.88%
4,COc1ccc(C(=O)NCCN2C(=O)S/C(=C\c3cccnc3)C2=O)c(OC)c1OC,-9.86%
5,O=C(c1ccccc1)N1CCN(c2ccc([N+](=O)[O-])c(NCC3CCCO3)c2)CC1 (centres unmarked),-76.9%
6,COC(=O)c1ccc(C2c3c(oc4ccc(F)cc4c3=O)C(=O)N2CCO)cc1 (centres unmarked),3.74%
7,O=C(NCc1ccc(Cl)s1)C1CCC(=O)N(CCc2cccc(F)c2)C1 (centres unmarked),-60.2%
8,CCC(C)NC(=O)CSc1c2c(nc3ccccc13)CCCC2 (centres unmarked),-7.98%
9,CC(=O)c1cccc(NC(=O)CSc2nc(=O)n(CCN3CCOCC3)c3c2CCCC3)c1,-11.2%
10,COc1cccc(CNC(=O)C(C)n2nc(C)n3c(cc4occc43)c2=O)c1 (centres unmarked),7.17%
11,NS(=O)(=O)c1ccc2nc(NC(=O)CS(=O)(=O)c3ccccc3)sc2c1,26.8%
12,COc1ccccc1C(=O)NCCC(=O)NCC(c1ccco1)N1CCCC1 (centres unmarked),13.7%
13,CCOC(=O)c1c(CN2CCN(C)CC2)oc2ccc(O)cc12,-38%
14,O=C(Nc1ccc2oc(=O)ccc2c1)c1cc([N+](=O)[O-])ccc1N1CCOCC1,-41.8%
15,CCN(CC)c1ccc(NC(=O)CN2CCN(CC(=O)Nc3ccc(OC)cc3)CC2)cc1,-74.9%
16,COc1ccc2c(c1)CC/C(=C\c1ccc(C)o1)C2=O,8.29%
17,CC1(C)NC(=O)N(CCOc2ccc([N+](=O)[O-])cc2)C1=O,-37.6%
18,Cc1ccc(-n2c(O)c(C=NC3CCS(=O)(=O)C3)c3ccccc3c2=O)c(C)c1 (centres unmarked),-0.346%
19,CCOC(=O)C1(Cc2cccc(OC)c2)CCN(CCO)CC1,-54.3%
20,Cc1cc(-c2nnc(SCC(=O)Nc3cccc(F)c3)n2N)n[nH]1,6.38%
21,COc1cc2ccccc2cc1C(=O)N1CCN(c2ccccc2O)CC1,-59.7%
22,COc1cccc(NC(=O)[C@H](CC(C)C)NC(=O)[C@@H]2Cc3ccccc3CN2)c1,-16%
23,CCC(O)C1CCN(Cc2cn(Cc3ccccc3)nc2-c2cc3ccccc3o2)CC1 (centres unmarked),-65.1%
24,O=C(c1cccs1)N1CCCC(c2nc3c(nnn3Cc3c(Cl)cccc3Cl)c(=O)[nH]2)C1 (centres unmarked),-46.9%

row,SMILES,"hERG current change (%, negative = inhibition) at 10uM"
1,COc1cccc(/C=C2\SC(=S)N(CCC(=O)NCCc3ccc(O)cc3)C2=O)c1,3.18%
2,CCC(C)NC(=O)C1CCN(c2nc(OC)nc(OC)n2)CC1 (centres unmarked),-4.66%
3,COc1ccc(C(=O)C2CCCN(Cc3cccc(C)n3)C2)c(OC)c1 (centres unmarked),-76.2%
4,Cc1cc2c(=O)n(Cc3ccco3)c(SCC(=O)c3ccc(Cl)s3)nc2s1,-18.6%
5,Cc1ccc(C2CC(=O)C=C(Nc3ccc(Cl)cc3)C2)cc1 (centres unmarked),7.93%
6,COc1cc(CO)ccc1Oc1nc2ccccc2n2cnnc12,10.7%
7,Cc1ccc(N2CC(C(=O)NCCN3CCOCC3)CC2=O)cc1C (centres unmarked),10.2%
8,O=C(COc1ccccc1F)NNC(=O)c1ccc(N2CCCCC2)c([N+](=O)[O-])c1,-36%
9,Cc1ccc(C(=O)N/C(=C\c2ccc(-c3ccc(Cl)cc3)o2)C(=O)NCCCN(C)C)cc1,-85%
10,CN(C)CCCN(C(=O)c1cc2ccccc2oc1=O)c1nc2c(F)cccc2s1.Cl,-41.1%
11,S=c1[nH]nc(COc2ccccc2)n1/N=C/c1ccc(Cl)cc1,22.4%
12,Cc1cc(C)cc(OCC(=O)OCC(=O)N2CCc3ccccc32)c1,14.5%
13,CSc1ccc(/C=N/n2c(C)cc(C)cc2=O)cc1,-2.09%
14,CCN1CCN(Cc2ccc(NC(=O)Nc3ccc(SC)cc3)cc2)CC1,-44.5%
15,CCOc1ccc(N(CC(=O)NCc2ccc(OC)cc2)C(=O)CCC(=O)Nc2nccs2)cc1,8.55%
16,CC(=O)c1cccc(NC(=O)C(C)OC(=O)Cc2c[nH]c3ccccc23)c1 (centres unmarked),-2.32%
17,CC(C)(C)NCc1cc(Cl)ccc1OCc1ccccc1F.Cl,-43.3%
18,COc1cc(CN(C)CC2CCCN(CCc3cccc(C(F)(F)F)c3)C2)ccc1O (centres unmarked),-62.8%
19,COc1ccc(N2CCN(C(=O)c3ccc(C)cc3)CC2)c([N+](=O)[O-])c1,-62.9%
20,CC(OC(=O)c1cccs1)C(=O)NCc1ccc2c(c1)OCO2 (centres unmarked),15.4%
21,Br.CCCCCCCCCCCCn1ccc(=N)cc1,-60.2%
22,O=C(Nc1nccs1)c1cccc(NC(=O)C(F)(F)F)c1,-5.07%
23,O=C(CCCc1ccccc1)Nc1ccc(Br)cc1F,14.4%
